Entries with a potency or affinity are not part of this list. The source made the active and inactive calls. No rule for the calls is given here.
Experiment: SV40 cytopathic effect inhibition and cytotoxicity, confirmation, BSC cells, set 3 (AID 485276)
Details: series mostly up to 200 µM

| SMILES | outcome |
| --- | --- |
| CC(C)(c1ccc(O)cc1)c1ccc(Cl)cc1 | inactive |
| Oc1ccc(C2(c3ccc(O)cc3)CC2)cc1 | inactive |
| Oc1ccc(Cl)cc1Cc1cc(Cl)ccc1O | inactive |
| Oc1c(Cl)cc(Cl)cc1Sc1cc(Cl)cc(Cl)c1O | inactive |
| CC(C)(c1ccccc1)n1nnc(-c2ccccc2)n1 | inactive |
| Oc1ccc(Oc2ccc(O)cc2)cc1 | inactive |

Reference: PubChem BioAssay AID485276 (Southern Research Specialized Biocontainment Screening …, 2010)
